Data reported in PubChem BioAssay (Tox21).
Values without a mark were called inactive. Active and inactive are the calls of the source. The call rests on the fitted dose curve.

biological target: Acetylcholinesterase (Homo sapiens) (UniProt P22303); assay: Acetylcholinesterase (AChE) small molecule antagonists: enzyme-based qHTS assay (AID 1347397); settings: Potency: AChE enzyme activity inhibition; outcome: AChE enzyme activity inhibition; series mostly up to 115 µM; activity change, negative = inhibition: at the top concentration; further: nearly all actives have a fitted effect of over 55% in size
Sequence (P22303 whole entry, looked up): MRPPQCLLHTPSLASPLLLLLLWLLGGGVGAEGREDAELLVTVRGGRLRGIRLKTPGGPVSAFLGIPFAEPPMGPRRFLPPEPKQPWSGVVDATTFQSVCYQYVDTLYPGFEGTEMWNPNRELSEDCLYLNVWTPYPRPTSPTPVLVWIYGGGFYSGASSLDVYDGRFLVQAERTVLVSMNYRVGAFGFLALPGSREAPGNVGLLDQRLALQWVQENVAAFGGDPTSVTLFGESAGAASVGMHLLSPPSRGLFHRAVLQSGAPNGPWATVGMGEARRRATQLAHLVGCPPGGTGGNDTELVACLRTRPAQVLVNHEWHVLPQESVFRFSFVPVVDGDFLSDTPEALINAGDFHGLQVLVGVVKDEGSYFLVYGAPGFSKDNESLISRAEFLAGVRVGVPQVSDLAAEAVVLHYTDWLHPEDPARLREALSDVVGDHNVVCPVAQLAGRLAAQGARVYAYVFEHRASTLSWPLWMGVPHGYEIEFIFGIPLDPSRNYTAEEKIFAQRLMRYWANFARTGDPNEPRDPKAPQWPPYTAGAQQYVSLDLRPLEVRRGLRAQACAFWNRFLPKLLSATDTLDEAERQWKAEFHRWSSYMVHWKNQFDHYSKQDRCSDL
Method in brief: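 Colorimetric DTNB read-out of thiocholine released from acetylthiocholine by recombinant human AChE (50 mU/mL as dispensed). Compounds were preincubated 30 min at RT before substrate/DTNB addition, with a 10 min RT reaction.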
On the % scale 0 is the no-effect control and ±100 the full control effect; potency means the concentration at half of the fitted maximal effect.

Structure (SMILES)	activity change, negative = inhibition	Potency
O=C(O)C1(C(=O)Nc2ccc(Cl)cc2Cl)CC1	-6.67%	–
CCCCCCCC/C=C\CCCCCCCCCCCC(=O)O	-7.78%	–
O=C(OOC(=O)c1ccccc1)c1ccccc1	0.593% [at 53 µM]	–
CS(C)=O	1.64%	–
Cc1nc2ccccc2n1Cc1ccc(Cl)cc1	0.145% [at 53 µM]	–
CCNC(=O)NCCCOc1cccc(CN2CCCCC2)c1	-7.73% [at 53 µM]	–
CN[C@H]1CC[C@@H](c2ccc(Cl)c(Cl)c2)c2ccc(S(N)(=O)=O)cc21	-17%	–
CC1CCCO1 (stereo not given)	-0.682%	–
CCO[Si](CCCSSSSCCC[Si](OCC)(OCC)OCC)(OCC)OCC	-2.56%	–
CC(C(=O)O)c1ccc(C(=O)c2ccccc2)s1 (stereo not given)	0.553% [at 53 µM]	–
CC1CCN(CCCC(=O)c2ccc(F)cc2)CC1	-0.477% [at 53 µM]	–
CCN1CCCC1CNC(=O)c1cc(S(N)(=O)=O)ccc1OC (stereo not given)	-9.67%	–
O=C1C(O)=C(O)C(=O)C(O)=C1O	0.54% [at 53 µM]	–
COc1ccc(-c2cc(=O)c3c(O)cc(O[C@@H]4O[C@H](CO[C@@H]5O[C@@H](C)[C@H](O)[C@@H](O)[C@H]5O)[C@@H](O)[C@H](O)[C@H]4O)cc3o2)cc1O	0.415% [at 53 µM]	–
C=CC(C)(O)CC/C=C(\C)CCC=C(C)C (stereo not given)	-0.903%	–
[O-][n+]1cccc(/C(Cl)=N/OC[C@@H](O)CN2CCCCC2)c1	-3.05% [at 53 µM]	–
CN1CCC(=C2c3ccccc3CC(=O)c3sccc32)CC1	0.275% [at 53 µM]	–
CC1(C)CCC(C)(C)c2cc(C(=O)Nc3ccc(C(=O)O)cc3)ccc21	-0.263%	–
CCC(CN)=C(c1ccccc1)c1ccccc1	-1.09% [at 53 µM]	–
CC(=O)O[C@@H]1CC2CCC1(C)C2(C)C (stereo not given in full)	2.66%	–

Structure (SMILES)	activity change, negative = inhibition	Potency
COC(=O)C1=C(C)NC(C)=C(C(=O)OCCN2CCN(C(c3ccccc3)c3ccccc3)CC2)C1c1cccc([N+](=O)[O-])c1 (stereo not given)	2.2% [at 53 µM]	–
CCCCCCOC(=O)CC(CC(=O)OCCCCCC)(OC(=O)CCC)C(=O)OCCCCCC	-3.94%	–
Cc1c(C(=O)NCCO)[n+](=O)c2ccccc2n1[O-]	2.2% [at 53 µM]	–
CC(C)(C)c1csc(-c2cc3cc(OCc4ccccc4CC(=O)O)ccc3o2)n1	-12.8%	–
CC(=O)Oc1cc2c(s1)CCN(C(C(=O)C1CC1)c1ccccc1F)C2 (stereo not given)	-0.154% [at 53 µM]	–
CCCCCCCCCCCCCCCCCCNC(=O)OC1CCN(C(=O)OC[C@H](COC(=O)N(Cc2cccc[n+]2CC)C(=O)c2ccccc2OC)OC)CC1	–	30.9 µM (active)
S=c1[nH]c2ccccc2s1	4.14%	–
COc1c(Br)cc(Br)c(C)c1Br	0.198%	–
CCCCCCCCCCCCCC=O	0.138% [at 10.5 µM]	–
Cc1cc(C)c(C=O)c(C)c1	2.25%	–
CCNS(=O)(=O)c1ccc(C)cc1	0.535%	–
O=C(NS(=O)(=O)/C=C/c1cccs1)c1ccc(F)cc1Br	1.46%	–
CO[Si](C)(OC)c1ccccc1	-2.62%	–
COCCCOCCCOC	0.132%	–
CCCCCCCC[N+](CCCCCCCC)(CCCCCCCC)CCCCCCCC	–	39.8 µM (active)
Cc1ccc(Nc2ccc(O)c3c2C(=O)c2ccccc2C3=O)cc1	0.273%	–
Cc1cc2c(cc1C(F)(F)F)N(C(=O)Nc1ccc(Oc3cccnc3C)nc1)CC2	-0.526%	–
Nc1cc(C(=O)O)ccc1Cl	0%	–
CCCCCCCCCCCC[N+](C)(C)CCCCCCCCCCCC	–	28.3 µM (active)
Cc1cccc(Br)c1	-0.141%	–
